# HepG2 viability = counter-screen for TGF-b inhibitors: cytotoxicity in HepG2 cells; Potency, µM (series often up to 46.1 µM), usual class: cytotoxic; hit rate 0.76% among 410,000; HepG2 CAGA-GFP viability, ATP luminescence, 18 h
#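 HepG2 CAGA-GFP cells (1000/well, DMEM with 1% FBS) received compound, then TGF-beta at 500 pg/mL final, and were incubated 18 hours at 37 degrees C. Viability was read by CellTiter-Glo luminescence. Media-only wells were set as complete cell-killing and DMSO as no toxicity.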
# S2 tox = cell viability loss in ATXN counter-screen; S2 cells (HEK-293 line with an ATXN2-luciferase reporter) viability, CellTiter-Fluor protease fluorescence, 24 h; Potency, µM (titrated, usually from 56.7 µM), most hits filed as cytotoxic; hit rate 0.49% among 400,000; AID 651635; also: nearly all actives have a fitted effect of over 40% in size
# ATXN2 expr inh = reduces ATXN2 reporter expression in HEK-293 cells. HEK-293 ATXN2-luciferase reporter, luminescence, 24 h. AID 1745845. Potency, µM (top dose mostly 57 µM), usual class: inhibitors. hit rate 0.72% among 360,000; also: nearly all actives have a fitted effect of over 55% in size
#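 ATXN2-luciferase reporter cells (luciferase flanked by upstream and downstream ATXN2 gene portions) were treated 24 h at 37 °C with compounds at up to 57 uM. SteadyGlo luminescence gave expression; GF-AFC fluorescence gave viability.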
# GLP1R inv ag = acts as inverse agonist at human GLP-1 receptor; P43220; HEK293 GLP-1R CRE-luciferase, luminescence, 24 h; GLP-1R form is constitutively active; Potency, µM (titrated, usually from 38.3 µM), most hits filed as inhibitors; hit rate 1.6% among 410,000; also: nearly all actives have a fitted effect of over 55% in size
# Target sequence (P43220 whole entry, looked up): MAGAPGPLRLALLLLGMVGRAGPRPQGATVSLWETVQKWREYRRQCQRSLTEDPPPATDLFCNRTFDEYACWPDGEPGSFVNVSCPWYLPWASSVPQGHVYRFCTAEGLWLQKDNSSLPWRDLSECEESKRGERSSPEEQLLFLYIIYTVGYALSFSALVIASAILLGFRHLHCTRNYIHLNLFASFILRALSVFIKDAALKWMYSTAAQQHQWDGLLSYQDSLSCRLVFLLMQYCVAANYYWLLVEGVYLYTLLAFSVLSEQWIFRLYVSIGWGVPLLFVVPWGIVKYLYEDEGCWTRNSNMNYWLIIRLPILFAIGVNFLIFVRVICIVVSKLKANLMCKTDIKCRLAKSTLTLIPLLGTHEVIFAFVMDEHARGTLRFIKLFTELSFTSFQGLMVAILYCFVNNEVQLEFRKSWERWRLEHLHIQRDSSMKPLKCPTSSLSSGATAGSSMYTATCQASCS
#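 HEK293 cells stably co-expressing constitutively active GLP-1R and a cAMP-responsive luciferase reporter were seeded in DMEM with 10% Nu serum, given compounds after 12 h, and incubated 24 h at 37 deg C. Luminescence was then read.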
# TGFb SMAD3 inh = TGF-b pathway inhibition | AID 588855 | hit rate 1.2% among 410,000 | HepG2 CAGA-GFP TGF-b/SMAD3 reporter, GFP fluorescence, 18 h; TGF-beta stimulated, 500 pg/mL final | Potency, µM (top dose mostly 46.1 µM), usual class: inhibitors; also: nearly all actives have a fitted effect of over 65% in size
#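 HEPG2 CAGA-GFP cells (1000/well, DMEM with 1% FBS) were pre-incubated 2 h at 37 degrees C, given compound by pin tool, then stimulated with TGF-beta at 500 pg/mL final for 18 h before per-cell GFP fluorescence imaging.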
# GLP-1R agonist = activates the human GLP-1 receptor; P43220; HEK293 GLP-1R CRE-luciferase, luminescence, 4-6 h; cells express a hypersensitive GLP-1R form; Potency, µM (series often up to 45.6 µM), actives largely listed as activators; hit rate 0.007% among 380,000; AID 624172
# Numbers stand for hits; . = inactive; ? = inconclusive; / = not tested or not shown; [ ] = dose if it differs, or a comment. Most compounds without a hit are left out; they make up all but 3.7% or so of the library. Calls follow the shape of the dose curve; as a rule, active = well fitted curve in the direction sought with a large enough effect; inconclusive = small, poorly fitted or top-dose-only effect, or another doubt; inactive = no such curve, though single readings can be large; an effect the other way counts as inactive or inconclusive.
SMILES,HepG2 viability,S2 tox,ATXN2 expr inh,GLP1R inv ag,TGFb SMAD3 inh,GLP-1R agonist
CN(C)/[N+]([O-])=N/Oc1cc(F)c([N+](=O)[O-])cc1[N+](=O)[O-],.,/,/,/,.,/
O=C(CCOc1ccccc1)N(Cc1cccnc1)c1nc2c(Cl)cccc2s1,13µM,/,/,?,?,/
COc1cccc(-n2c(SCc3ccc(F)cc3)nc3c([nH]c4ccccc43)c2=O)c1,.,.,.,8.9µM,?,.
COc1ccc(-c2nn(-c3ccccc3)cc2C(=O)N(C)CC(=O)Nc2cccc(F)c2)cc1,.,?,/,?,?,.
CC(NS(=O)(=O)OCC(Cl)(Cl)Cl)c1ccc(C(C)(C)C)cc1 (stereo not drawn),.,?,?,5.6µM,?,.
COc1ccc(-c2nc3c4ccccc4ccn3c2Cc2cccc(Cl)c2)cc1OC,.,?,.,?,.,.
C[C@H](O)C#Cc1ccc2c(c1)O[C@@H](CN(C)Cc1ccc(-c3ccccc3)cc1)[C@H](C)CN([C@@H](C)CO)S2(=O)=O,7.08µM,15.8µM,20µM,?,?,.
CC1(C)Cc2c(C#N)c(SCCOc3ccccc3)nc(N3CCOCC3)c2CO1,.,.,.,13µM,.,.
CCCSc1ccc2nc(-c3ccccc3)cn2c1,.,.,?,2.51µM,?,.
COc1ccc(NC(=O)Cn2c(-c3ccccc3)cn(-c3ccc(C)cc3)c2=O)cc1,.,.,.,10µM,.,.
CCCCc1c(C)nn(-c2nnc3c4ccccc4n(CC)c3n2)c1C,.,?,.,10µM,.,.
O=c1[nH]c2ccccc2n1CCCN1CCN(C(c2ccccc2)c2ccccc2)CC1,/,?,31.6µM,/,/,.
Cc1cc(C)nc(N/N=C2/CCCC/C2=C\c2ccccc2)n1,.,?,0.947µM,?,?,.
Cc1ccc2ccc3c(c2n1)NS(=O)(=O)c1ccc(C(F)(F)F)cc1-3,.,/,/,/,7.1µM,/
CCN(CC)CCNC(=O)c1ccc(NC(=O)c2cccc(S(=O)(=O)N3c4ccccc4CC3C)c2)cc1 (stereo not drawn),10µM,?,?,5.6µM,?,.
CC(C)CN(C[C@@H](OP(=O)(O)O)[C@H](Cc1ccccc1)NC(=O)O[C@@H]1CCOC1)S(=O)(=O)c1ccc(N)cc1,/,/,/,/,/,.
Cc1cccc(COC[C@H](Cc2ccccc2)N2CCN(C(=O)c3cccc(C)c3)CCC2=O)c1,/,25µM,.,?,/,.
COc1cccc(CNC(=S)Nc2ccc(Cl)cc2C)c1,.,?,.,?,.,.
OC1c2cc(Br)ccc2N=C2CCCN21 (stereo not drawn),.,15.8µM,/,?,?,.
CN(C1=C(N2CCOCC2)C(=O)c2ccccc2C1=O)c1ccccc1,.,?,.,10µM,10µM,.
CN1/C(=C\C(=O)Nc2cccc(Cl)c2)C(C)(C)c2ccccc21,.,.,.,5.01µM,?,.
Cc1ccc2nc(SCC(=O)NCC3Cc4cccc(-c5nc(C)cnc5C)c4O3)[nH]c2c1 (stereo not drawn),/,.,/,/,/,/
CC(Cc1cccs1)NC(=O)Nc1ccc(F)cc1 (stereo not drawn),.,.,.,?,.,.
CCn1ccc(NS(=O)(=O)c2ccc(N)cc2)nc1=O,/,.,.,/,/,/
CCCCN(CCCC)CCCNC(=O)c1cc(-c2ccc(Cl)s2)nc2ccccc12,.,.,.,.,?,/
SMILES,HepG2 viability,S2 tox,ATXN2 expr inh,GLP1R inv ag,TGFb SMAD3 inh,GLP-1R agonist
CCOC(=O)c1ccc(NC(=S)NC2CC(C)(C)NC(C)(C)C2)cc1,11.2µM,?,?,?,?,.
CC(/C=C/C=C/c1ccccc1)=N\NC(=O)c1cccnc1,.,/,.,.,.,.
CCOc1ccc(/C=C2/SC(=S)N(n3c(C)ccc3C)C2=O)cc1,.,.,.,7.1µM,.,.
CN(C)c1nccc(N(Cc2ccccc2)Cc2ccccc2)c1C#N,.,.,.,11.2µM,?,.
Cc1ccc(COC(=O)c2ccc(-c3nnn(Cc4ccc(C)cc4)n3)cc2)cc1,.,.,.,.,.,.
CC(=O)c1cccc(NC(=O)c2c(C)nn(-c3ccc(F)cc3)c2-n2cccc2)c1,.,.,.,.,.,.
COC(=O)c1cc(Cl)ccc1NS(=O)(=O)C(F)(F)F,/,.,.,/,/,/
O=C1c2ccccc2C(=O)c2c(NCc3cccnc3)cccc21,.,.,.,.,.,.
COc1cccc(-c2nc(N3CCN(c4ccccc4)CC3)c3ccccc3n2)c1O,.,.,.,.,.,.
CCCCCOc1ccc(NC(=O)CSc2cccc3cccnc23)cc1,20µM,.,.,?,?,.
O=C(NC(c1ccc(F)cc1)c1ccc2ccccc2n1)C1CCN(Cc2ccc3ccccc3n2)CC1 (stereo not drawn),.,?,.,?,13µM,.
Cc1ccc(C)c(CN2C(=O)c3ccccc3S(=O)c3ccc(C(=O)NCCc4ccc(Cl)cc4)cc32)c1 (stereo not drawn),.,.,.,?,?,.
Cc1nn(-c2ccccc2)c(C)c1C(=O)OCC(=O)Nc1ccccc1F,.,.,.,.,.,.
OC(c1ccc(F)cc1)c1nc(-c2cncnc2)cs1 (stereo not drawn),3.5µM,.,.,.,.,.
N#Cc1ccc(C(=O)NCC(c2ccco2)N2CCCCC2)cc1 (stereo not drawn),.,.,.,.,.,.
O=C(CCn1cnc2ccccc2c1=O)NCc1ccccc1Cl,.,.,.,.,.,/
CC(C)=CCC/C(C)=C/CC/C(C)=C/CCC(=O)OC/C=C(\C)CCC=C(C)C,/,.,.,/,/,.
Cc1cccc(N(C)C(CNS(=O)(=O)c2ccccc2)c2ccccc2)c1 (stereo not drawn),.,?,?,10µM,?,/
CN[C@@H](C)[C@H]1[C@H](O)C[C@@]2(C)[C@@H]3CC[C@H]4C(C)(C)[C@@H](NC)CC[C@@]45C[C@@]35CC[C@]12C,/,/,.,/,/,/
Cc1c(-c2nnc(SCC(=O)Nc3ccc(Cl)cc3)o2)nnn1-c1ccc(F)cc1,.,.,.,.,.,.
CC(=O)N1CCc2c(sc(NC(=O)Cc3ccc(F)cc3)c2C(N)=O)C1,11µM,.,/,.,.,.
Cc1cccc2sc(N(Cc3cccnc3)C(=O)CCOc3ccccc3)nc12,.,/,/,.,?,/
COc1cccc(-c2nn(-c3ccccc3)cc2C(=O)Nc2nccs2)c1,.,.,.,7.1µM,.,.
COc1ccc(OC)c2c(C)ccnc12,13µM,/,/,/,7.9µM,/
CCCCOc1ccc(C(=O)Nc2onc3c2CCCC3)cc1,.,?,.,.,.,/
C/C(=N\NC(=O)c1ccc(F)cc1)c1ccccn1,.,?,/,1.1µM,1.1µM,.

# Source: PubChem
